# In PubChem BioAssay (Tox21):
# Records with an inconclusive call do not appear. A number with no mark means an inactive call. The source made the active and inactive calls. Calls follow the shape of the dose curve; as a rule, active = well fitted cell-killing curve with a large enough effect in the repeat runs; inconclusive = weak or mixed curves, or effect the other way; inactive = flat fitted curve, though single readings scatter.
# Experiment: cAMP Responsive Elements (CRE) small molecule agonists, cell-based qHTS assay: qHTS cell viability counter screen (AID 2060914); also: nearly all actives have a fitted effect of over 50% in size
# Details: CRE-bla HEK293T viability, CellTiter-Glo luminescence, 5 h; series mostly up to 92.4 µM; activity change, negative = cytotoxicity: at the top concentration
# Method in brief: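 HEK 293T CRE-bla; DMEM + 10% dialyzed FBS, 25 mM HEPES; 18 h pre-incubation; compound 3 h, 37 °C/5% CO2; CellTiter-Glo added after reporter read; luminescence after 30 min RT.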
# % is scaled to controls: 0 for no effect and ±100 for the full control effect.
Compound,"activity change, negative = cytotoxicity",Potency
Fc1ccc(C(c2ccc(F)cc2)N2CCNCC2)cc1,-10.6% [at 42.5 µM],–
CC(C)C(=O)OC(=O)C(C)C,-1.13%,–
CCOC(=O)c1cccc(N)c1,-13.7% [at 42.5 µM],–
O=CC=C(c1ccccc1)c1ccccc1,4.21%,–
CN(C)c1ccc(C2(c3ccc(N(C)C)cc3)OC(=O)c3cc(N(C)C)ccc32)cc1,-8.13%,–
CO[Si](CCCS)(OC)OC,-9.92%,–
O=C(OCC1CO1)C1CCCCC1C(=O)OCC1CO1 (centres undefined),15.7%,–
O=C(Nc1ccccc1)Nc1ccccc1,-21.4%,–
O=C(c1ccc(O)cc1)c1ccc(O)cc1O,–,inactive
CCOC(=O)c1ccc(OC(=O)CCCCCN=C(N)N)cc1,-0.626% [at 42.5 µM],–
O=C(CCCN1CCC(O)(c2cccc(C(F)(F)F)c2)CC1)c1ccc(F)cc1,10.2% [at 42.5 µM],–
N#[N+]c1ccc2c(S(=O)(=O)[O-])cccc2c1O,-14%,–
C=CCCC,0.91%,–
CNCc1cc(F)ccc1Oc1ccc(Cl)c(Cl)c1,0%,–
CSCCC=O,–,inactive
CCCCCCCCCCl,-3.58%,–
CC(=O)N[C@@H](CS)C(=O)O,3.52%,–
c1ccc2c(CC3=NCCN3)cccc2c1,-2.85% [at 42.5 µM],–
Oc1ccc(Oc2ccccc2)cc1,-17.3%,–
